Shown are actives, neighbours in structure and some others; about 1.6% of the full set was active somewhere.
p53ts 32C kill: kills p53ts cells at the permissive temperature. Potency, µM (top dose mostly 46.1 µM), without a hit: at the highest dose activity change, negative = cytotoxicity, most hits filed as cytotoxic. 130,000 tested, 0.93% active. H1299-p53A138V at 32C, ATP luminescence viability, 24 h;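 note: 0% = DMSO and -100% = full killing by reference compound; nearly all actives have a fitted effect of over 55% in size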
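Viability by ATPlite luminescence after 24 h compound treatment (up to 46 uM) at the permissive 32C. Cells are H1299 carrying p53 A138V. Scale runs from DMSO basal to 100 uM tamoxifen as full kill; AC50 from Hill fits.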
Imprint erasure: genomic imprint erasure induction. mouse ES Peg3-LacZ reporter, beta-gal luminescence, 40 h. Potency, µM (top dose mostly 60.7 µM), for inactives: at the highest dose activity change, positive = activation, actives largely listed as activators. 110,000 tested, 0.02% active
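Gelatin-coated wells received 300 freshly trypsinized female ES cells with a Peg3LacZ-Neo reporter on the maternal allele, then incubated 40 hours at 37C. BetaGlo was added for 5 minutes at room temperature before a single luminescence read.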
p53ts 39C tox: p53ts cell cytotoxicity, nonpermissive temperature | H1299-p53A138V viability at 39C, ATP luminescence, 24 h | Potency, µM (highest dose often 46.1 µM), for inactives: at the top dose activity change, negative = cell killing, most hits filed as cytotoxic | 130,000 tested, 1.5% active | AID 902; note: % is set by controls: 0 for no effect and ±100 for the full control effect; nearly all actives have a fitted effect of over 55% in size
Active calls of the source: *; ? = inconclusive; . = no result given; ! = a repeat was not active; [ ] = dose if it differs, or a comment. Calls come from the whole dose curve; as a rule, active = well fitted curve in the direction sought with a large enough effect; inconclusive = small, poorly fitted or top-dose-only effect, or another doubt; inactive = no such curve, though single readings can be large; an effect the other way counts as inactive or inconclusive. Potency is the fitted concentration of half-maximal effect.

SMILES	p53ts 32C kill	Imprint erasure	p53ts 39C tox
CCc1ccccc1NC(=O)Cn1c(=O)n(Cc2ccc(OC)cc2)c(=O)c2oc3ccccc3c21	9%	-9%[10.9 µM]	-4%
CCN1c2ccccc2NC2C1C(C(C)=O)C(=O)N2c1ccc(Cl)cc1 (centres undefined)	?	3%	20µM*
Cc1ccc(-c2nnn(CC(=O)N3c4ccccc4CCc4ccccc43)n2)cc1	4%	.	-1%
O=C1c2ccc(O)c(O)c2C(=O)c2c(O)ccc(O)c21	?	-18%	5µM*
CCCc1nn2c(=O)cc(COC(=O)CNC(=O)COc3ccc(C)cc3)nc2s1	6%	3%[10.9 µM]	-6%
Cc1ccccc1CNC(=O)c1ccc(Cn2c(SCc3ccccc3)nc3cccnc32)cc1	9%	.	.
COc1ccc(-n2c(-c3ccc(C)cc3)cc3c2CC(C)(C)CC3=O)cc1Cl	11%	-11%[10.9 µM]	-19%
CCc1nnc(NC(=O)c2ccc(S(=O)(=O)N(CC(C)C)CC(C)C)cc2)o1	-3%	-21%	13µM*
Cc1ccccc1C(=O)Nc1ccc2c(c1)OCO2	10µM*	.	13µM*
COc1ccc(/C=C\C(=O)Nc2ccccc2C(=O)O)cc1OC	16µM*	-66%	13µM*
CCCOc1ccc(CN2C(=O)C(=O)c3cccc(C)c32)cc1	43%	-26%[10.9 µM]	16µM*
Cc1ccc2nc(/C(C#N)=C/c3ccc(-c4ccc(F)cc4F)o3)[nH]c2c1	6.3µM*	-19%[10.9 µM]	5µM*
O=C(Nc1ccc(CN2CCOCC2)cc1)c1cc2ccccn2n1	5µM*	-88%	6.3µM*
Fc1ccccc1-c1nc(-c2ccccc2)no1	-21%	-59%	0%
CCc1ccc(-c2[nH]nc3nc(-c4ccc(OC)cc4)cc(C(=O)NCCCOC)c23)cc1	4%	-11%[10.9 µM]	28%
Fc1ccc(Cc2cn3cc(-c4ccc(Cl)cc4)nc3s2)cc1	?	-7%[10.9 µM]	-10%
c1ccc(-c2cccc(N3CCC4(CCNCC4)CC3)c2)cc1	-7%	.	16µM*
CC1CC2C3CCC4=CC(=O)C=C[C@@]4(C)[C@]3(F)C(O)C[C@]2(C)[C@]1(O)C(=O)COP(=O)(O)O (some centres undefined)	-4%	1%	2%
C[C@H](O)[C@H](O)[C@@H]1CNc2nc(N)[nH]c(=O)c2N1	-9%	.	11%
Cc1ccc(NCc2cccn2-c2nnc(N3CCC(C(=O)NCCc4ccccc4)CC3)s2)cc1	-5%	-5%[10.9 µM]	-20%
Cc1cc(S(=O)(=O)Nc2ccc3oc4c(c3c2)CCCC4)ccc1Cl	?	-20%[10.9 µM]	?
COc1cc(-c2nc3ccc(C)cn3c2Nc2ccc(Cl)cc2)ccc1O	-14%	5%[10.9 µM]	16µM*
O=C(O)c1coc2ccccc12	-2%	-2%	-7%
CCOc1ccc(Br)cc1S(=O)(=O)Nc1cccc(-c2ccc(OC)nn2)c1	14%	2%[10.9 µM]	-17%
Cc1nn(C(=O)c2cccc(F)c2)c(C)c1S(=O)(=O)N1CCOCC1	-10%	-8%[10.9 µM]	-8%
SMILES	p53ts 32C kill	Imprint erasure	p53ts 39C tox
COC(=O)C(C(C)=O)C(=O)C(Cc1ccccc1)NC(=O)OCc1ccccc1 (centres undefined)	-6%[9.22 µM]	.	6%[9.22 µM]
Cc1cc2nc(-c3ccc(NC(=O)C(C)C)cc3)oc2cc1C	10%	-30%	-6%
COc1ccc2nc(NCCCO)[nH]c2c1	0%	.	16%
Cc1ccc(OC(=O)c2cc(-c3ccc4c(c3)OCCO4)on2)c(C)c1	20µM*	-16%[10.9 µM]	13µM*
Cc1ccc(C)c(CN2C(=O)c3ccccc3S(=O)c3ccc(C(=O)N4CCN(c5cccc(Cl)c5)CC4)cc32)c1 (centres undefined)	22%	-16%[10.9 µM]	-19%
Cc1[nH]c2ccccc2c1C(c1ccccc1)c1ccc(Cl)s1 (centres undefined)	?	8%[10.9 µM]	13µM*
CCN(CC)CCNC(=O)c1cc2c(-c3ccc(Cl)cc3)nn(C)c2s1	-13%	-29%	-19%
COC(=O)C1C(=O)c2c([nH]c(C(=O)OC3CCCCCC3)c2C)CC1C (centres undefined)	-11%	-18%	-16%
COc1ccc(CNC(=O)C(Cc2ccccc2)NS(=O)(=O)c2ccc3c(c2)CCN3C(C)=O)cc1 (centres undefined)	6%	-6%[10.9 µM]	12%
Cc1ccc(NC(=O)CSc2nnc(C)n3c2cc2sccc23)c(C)c1	-4%	-11%[10.9 µM]	-11%
COc1ccc2nc(-c3ccc(N)cc3)[nH]c2c1	16µM*	.	?
Cc1nc(NCc2ccccc2)c2nc(-c3ccccc3)n(CC(C)(C)CN(C)C)c2n1	9%	-7%	-3%
c1cncc(-c2cc(-n3ccnc3)ncn2)c1	15%	?	4%
O=C(CSc1nc2c(c(=O)[nH]1)CCC2)Nc1ccccc1C(F)(F)F	5%	-5%[10.9 µM]	-20%
Nc1ccc2nc(-c3ccc(O)cc3)sc2c1	0.63µM*	-79%[10.9 µM]	0.63µM*
CC(=O)c1nc2ccccc2n1S(=O)(=O)c1ccc(C)cc1	5%	-15%	0%
O=C(/C=C\Nc1ccc2c(c1)OCO2)c1ccccn1	1.6µM*	-86%	2.5µM*
CC1CCN(S(=O)(=O)c2cc(C(=O)N3CCN(c4cccc(Cl)c4)CC3)n(C)c2)CC1	5%	-10%[10.9 µM]	-7%
CCOc1cccc(-c2nc3ccccc3c(=O)o2)c1	10µM*	-29%[10.9 µM]	10µM*
COc1ccc(Nc2cc(C(=O)NCCCN(C)C3CCCCC3)c3ccccc3n2)c(OC)c1	-6%	-7%[10.9 µM]	?
CCNC(=O)c1ccc(NC(=O)N2CCCCc3ccccc32)cc1	7%	11%[10.9 µM]	9%
Cc1cccc(-c2nc(CN3CCCC(C(=O)NCCc4ccc(Cl)cc4)C3)c(C)o2)c1 (centres undefined)	?	-13%[10.9 µM]	13µM*
Cc1ccc2nc(-c3sc4nc(C)ccc4c3N)[nH]c2c1	13µM*	.	10µM*
Cc1ccc(Nc2c(-c3ccc(N4CCOCC4)cc3)nc3ncccn23)cc1	2%	?	-19%
O=C(Nc1ccc2c(c1)OCO2)c1ccc(CN2CCOCC2)cc1	13µM*	-21%	?
SMILES	p53ts 32C kill	Imprint erasure	p53ts 39C tox
c1ccc2[nH]c(-c3ccnc4ccccc34)nc2c1	-11%	-16%	-4%
COC(=O)c1c(NC(=O)CCCOc2ccc(C(C)(C)C)cc2)sc2c1C(C(=O)OC)CC2 (centres undefined)	-15%	-11%[10.9 µM]	-20%
CCOc1cccc(C2Oc3nc(SC)nnc3-c3ccccc3N2C(C)=O)c1OC (centres undefined)	5%	-3%[10.9 µM]	-5%
COc1cc(/C=C/c2nc(C#N)c(NC3CCCCC3)o2)cc(OC)c1OC	6%	-8%[10.9 µM]	-1%
Oc1ccccc1	.	3%	.
O=C(NCc1ccccc1)c1ccc2c(c1)N(Cc1cccc(Cl)c1)C(=O)c1ccccc1S2(=O)=O	-6%	-11%[10.9 µM]	15%
CCOc1ccc(N2C(=O)CC(SCCN)C2=O)cc1 (centres undefined)	13µM*	.	13µM*
COc1ccc(NC(=O)c2c(NCc3ccc(C)o3)sc3c2CCC(C)C3)c(OC)c1 (centres undefined)	?	-24%[10.9 µM]	20µM*
COc1cc(/C=C/C(=O)c2cccs2)cc(OC)c1OC	6.3µM*	-31%	?
COc1ccc(N2CC(NC(=O)COc3ccccc3C)CC2=O)cc1OC (centres undefined)	-2%	-5%[10.9 µM]	19%
CC(C)c1ccc(NC(=O)Cn2nnc(C(=O)NCc3ccc(Cl)cc3)c2N)cc1	0%	19%[10.9 µM]	3%
Cc1ccccc1OCC1CO1 (centres undefined)	-1%[1.84 µM]	-1%	-3%
CCc1ccc(NS(=O)(=O)c2cc(-c3cnc(C4CC4)o3)ccc2C)cc1	31%	15%[10.9 µM]	20µM*
O=C(NC1CCCC1)c1ccc(CSc2nc3cccnc3n2Cc2ccc(F)cc2)cc1	4%	.	.

Compound activity deposited in PubChem by National Center for Advancing Translational Sciences (NCATS).
